Bioassay records: PubChem, The Scripps Research Institute Molecular Screening Center
Hits are enriched below; roughly 1.1% of the tested compounds scored in any of these assays.
PKA-R1A activ = activators of PKA-R1A holoenzyme, primary screen, biochemical, fluorescence polarization, Cy5-IP20, bovine R1A, mouse PKAc. cAMP-dependent protein kinase type I-alpha regulatory subunit (Bos taurus) + …. PKA-R1A dissociation; scaled: DMSO 0%, 113 µM cGMP 100%. activation, % at 11.4 µM. 0.083% of 340,000 active;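 active = percent activation above the mean of all tested compounds plus 3 SD, cut at about 19% in these data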;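 also: higher means more PKAc released from R1A so a rise in polarization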
PKA-R2B act = activators of PKA-R2B holoenzyme, primary screen, biochemical, fluorescence polarization, Cy5-IP20, human; cAMP-dependent protein kinase catalytic subunit beta (Homo sapiens) + cAMP-dependent …; PKA-R2B holoenzyme dissociation; R2B truncated from residue 108, S112A mutant; 0% DMSO only, 100% 113 µM cGMP; activation, % at 11.4 µM; 0.079% of 340,000 active;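 active = activation above a cutoff set at the mean over all compounds plus 3 SD, cut at about 18% in these data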;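 also: higher means more holoenzyme dissociation and a rise in polarization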
Target sequence (P31323 whole entry, looked up, other chains not shown, the tested form may be a part): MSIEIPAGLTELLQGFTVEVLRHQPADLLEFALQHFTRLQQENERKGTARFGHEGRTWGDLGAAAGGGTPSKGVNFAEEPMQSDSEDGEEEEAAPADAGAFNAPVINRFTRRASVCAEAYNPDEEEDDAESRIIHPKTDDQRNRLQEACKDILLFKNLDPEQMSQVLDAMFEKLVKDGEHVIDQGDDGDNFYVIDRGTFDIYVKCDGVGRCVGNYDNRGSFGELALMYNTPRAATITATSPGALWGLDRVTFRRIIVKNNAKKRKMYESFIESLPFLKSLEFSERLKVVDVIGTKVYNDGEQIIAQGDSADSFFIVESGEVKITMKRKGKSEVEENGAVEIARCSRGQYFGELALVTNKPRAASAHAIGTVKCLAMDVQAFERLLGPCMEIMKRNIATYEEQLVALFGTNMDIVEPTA
bovine MsrA act = bovine MsrA enzyme activators, primary screen, biochemical, absorbance, HTS; purified bovine MsrA, absorbance read-out; activation, % at 10.6 µM; 0.3% of 360,000 active; in the data active = activation above about 7.5%;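 also: 0% = vehicle and 100% = reference activator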
MsrA inh = bovine MsrA enzyme inhibitors, primary screen, biochemical, absorbance, HTS; Methionine sulfoxide reductase A (Bos taurus); purified bovine MsrA, absorbance read-out; inhibition, % at 15.5 µM; 0.75% of 360,000 active; AID 651718, 2012;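 also: 0% = vehicle wells with enzyme and 100% = reference inhibitor wells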
MsrA inh confirm = bovine MsrA inhibitors, retest, confirmation, biochemical, absorbance, HTS; inhibition, % at 15.5 µM; shares compounds with MsrA inh; 41% of 2,300 active; purified bovine MsrA, absorbance read-out; AID 651822, 2012;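 also: coupled to thioredoxin reductase with NADPH and selenocystamine and DMSO as substrate; 0% = vehicle only and 100% = full effect of reference inhibitor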
Active calls of the source: *. Rule as the data show it, unless noted: active = inhibition above about 4.5%; inactive = the rest.

COc1ccc(NC(=O)/C(C#N)=C/c2ccc(Br)o2)cc1 was read as PKA-R1A activ -0.2, PKA-R2B act -0.3, bovine MsrA act -7.3 and MsrA inh 1.5.
`O=C(N/N=C/c1ccc(O)c([N+](=O)[O-])c1)c1ccncc1` gave PKA-R1A activ -3.7, PKA-R2B act -5.4, bovine MsrA act -5.3, MsrA inh 5.6* and MsrA inh confirm 4.9*.
Cc1ccc2c(Cl)c(C(=O)NC3CC3)sc2c1 was read as PKA-R1A activ 6.7, PKA-R2B act -3.9, bovine MsrA act -3.8 and MsrA inh 0.5.
Screening NC(=O)c1ccc2nc(NC(=O)c3ccc(N)cc3)sc2c1 returned bovine MsrA act -4.5, MsrA inh 6.3* and MsrA inh confirm 4.3.
Cc1ccc(C(=O)c2ccc(CC(=O)O)n2C)cc1 was read as PKA-R1A activ 2.3, PKA-R2B act -3.4, bovine MsrA act -4.5 and MsrA inh 4.3.
For CC(=O)Nc1cccc(NC(=O)Nc2cccc3ccccc23)c1 the results were PKA-R1A activ 1.5, PKA-R2B act -4.9, bovine MsrA act -5.5 and MsrA inh -0.4.
CCc1nnc(N/N=C/c2ccc(O)c(OC)c2)n1N was read as PKA-R1A activ -6.0, PKA-R2B act 5.1, bovine MsrA act 4.5 and MsrA inh 0.3.
For Cc1cc2nc3n(c2cc1C)CC1CC(C(=O)NCc2ccco2)N(C)C31 (centres undefined) the results were PKA-R1A activ 5.0, PKA-R2B act -1.3, bovine MsrA act 0.2 and MsrA inh -0.6.
CCc1cc2c(=O)c(-c3nc4ccccc4n3C)c(C)oc2c(CN(CC)CC)c1O was read as PKA-R1A activ -1.7, PKA-R2B act -4.8, bovine MsrA act -2.1, MsrA inh 5.3* and MsrA inh confirm 3.5.
`Cc1ccsc1/C=N/NC(=O)c1ccc2c(c1)OCCO2` gave PKA-R1A activ 5.0, PKA-R2B act -7.3, bovine MsrA act -4.9 and MsrA inh 3.5.
Screening C=CCn1c(SCC(=O)Nc2sccc2C(N)=O)nc2ccc(Cl)cc2c1=O returned PKA-R1A activ 4.4, PKA-R2B act -2.7, bovine MsrA act -0.5 and MsrA inh -0.1.
CCOC(=O)C1C(=O)C=C(c2ccc([N+](=O)[O-])cc2)CC1c1ccccc1 (centres undefined) was read as PKA-R1A activ -1.3, PKA-R2B act 1.2, bovine MsrA act -4.4 and MsrA inh 0.6.
For CCOc1ccccc1NC=C1C(=O)OC(C)(C)OC1=O the results were PKA-R1A activ -5.5, PKA-R2B act -0.2, bovine MsrA act -8.5 and MsrA inh 3.8.
Screening CC(C)c1c(C(=O)N/N=C/c2ccco2)nnn1-c1nonc1N returned PKA-R1A activ -1.8, PKA-R2B act -1.0, bovine MsrA act -2.7 and MsrA inh 3.3.
Screening CC(C)[C@H](NC(=O)c1ccccc1)C(=O)OCC(=O)c1ccc(S(=O)(=O)N2CCCCC2)cc1 returned PKA-R1A activ 4.4, PKA-R2B act -5.0, bovine MsrA act -3.0 and MsrA inh -1.0.
`CCOc1cc(/C=C/C(=O)OCC(=O)NCc2ccco2)cc(Cl)c1OC` gave PKA-R1A activ -1.7, PKA-R2B act 8.1, bovine MsrA act -6.0 and MsrA inh 0.6.
`CCOC(=O)c1sc(N)c(C(N)=O)c1C` gave bovine MsrA act -4.4, MsrA inh 4.9* and MsrA inh confirm 0.3.
For CS(=O)(=O)N1CCN(Cc2cc(=O)n3ccsc3n2)CC1 the results were PKA-R1A activ -4.5, PKA-R2B act 6.0, bovine MsrA act -0.7 and MsrA inh -0.1.
Screening CCNC(=O)N1CCN(c2ccc(N3CCN(Cc4ccccc4)[C@H](C)C3)c(C)c2)[C@@H](C)C1 returned MsrA inh 0.5.
For CC(=O)c1cnc(N(C)C)s1 the results were PKA-R1A activ 2.7, PKA-R2B act -5.2, bovine MsrA act -3.5, MsrA inh 6.5* and MsrA inh confirm 3.9.
Cc1cc(C)nc(N/N=C/c2sccc2C)n1 was read as PKA-R1A activ -1.2, PKA-R2B act 9.8, bovine MsrA act -6.8, MsrA inh 5.3* and MsrA inh confirm 4.1.
For COc1cc(/C=N/NC(=O)c2cc(-c3ccco3)nc3ccccc23)cc(OC)c1O the results were PKA-R1A activ -17.9, PKA-R2B act -7.2, bovine MsrA act -7.3, MsrA inh 4.7* and MsrA inh confirm 3.3.
Nc1[nH]c(N=NC(=O)c2ccc(F)cc2)c2ccccc12 was read as PKA-R1A activ -5.2, PKA-R2B act 5.4, bovine MsrA act -11.6 and MsrA inh 4.1.
Screening O=C(Nc1nnc(-c2ccncc2)o1)c1ccc(Br)s1 returned PKA-R1A activ -6.8, PKA-R2B act -2.7, bovine MsrA act -2.3, MsrA inh 5.8* and MsrA inh confirm 3.2.
For O=C(COC(=O)CCCN1C(=O)c2cccc3cccc(c23)C1=O)Nc1ccc(Cl)cc1 the results were PKA-R1A activ 4.4, PKA-R2B act -5.3, bovine MsrA act -4.9, MsrA inh 4.8* and MsrA inh confirm 0.6.
COC(=O)C1CCN(C(=O)/C(C)=C\c2ccccc2)CC1 was read as PKA-R1A activ -1.4, PKA-R2B act -9.6, bovine MsrA act -3.2 and MsrA inh -0.1.
Screening N#C/C(=C/c1ccc(Br)o1)C(N)=O returned PKA-R1A activ -6.2, PKA-R2B act 6.8, bovine MsrA act -3.7, MsrA inh 4.7* and MsrA inh confirm 5.5*.
COc1ccc(-c2cc(C(=O)N/N=C/c3ccc4c(c3)OCO4)c3ccccc3n2)c(OC)c1 was read as PKA-R1A activ 14.6, PKA-R2B act -3.4, bovine MsrA act -3.0, MsrA inh 5.8* and MsrA inh confirm 3.8.
Screening Cc1cc2c(cc1C)NC(c1cccnc1)C1=C(CC(C)(C)CC1=O)N2 (centres undefined) returned PKA-R1A activ -6.2, PKA-R2B act 1.8, bovine MsrA act -6.2 and MsrA inh 3.9.
`Nc1nc2c(ncn2[C@@H]2O[C@H](C(=O)N[C@H](Cc3ccccc3)C(=O)NC3CCCCC3)[C@@H](O)[C@H]2O)c(=O)[nH]1` gave MsrA inh 1.0.
For Cc1cc2oc(=O)cc(CN3CCCCC3)c2cc1Cl the results were bovine MsrA act -1.6 and MsrA inh 0.1.
Screening CCOC(=O)N[C@H](C(=O)N1CCC[C@H]1C(=O)NCc1ccccc1)C(C)C returned MsrA inh 0.4.
For C/C(=N\Nc1ccc([N+](=O)[O-])cc1[N+](=O)[O-])c1cccnc1 the results were PKA-R1A activ -2.6, PKA-R2B act 2.9, bovine MsrA act -1.1, MsrA inh 13.0* and MsrA inh confirm 15.7*.
